From ChEMBL document CHEMBL1157539, “Thousands of chemical starting points for antimalarial lead identification” (Nature, 2010)

Columns and labels:
Type in all cases: functional
Plasmodium falciparum [1] = assay: GSK_TCMDC: Inhibition of Plasmodium falciparum 3D7 in whole red blood cells, using parasite LDH activity as an index of growth. Test compounds present at 2uM
Plasmodium falciparum [2] = assay: GSK_TCMDC: Inhibition of Plasmodium falciparum Dd2 in whole red blood cells, using parasite LDH activity as an index of growth. Test compounds present at 2uM
HepG2 = assay: GSK_TCMDC: Percent inhibition of human HepG2 cell line. Test compounds present at 10uM.

| SMILES | Inhibition (Plasmodium falciparum [1]) [%] | Inhibition (Plasmodium falciparum [2]) [%] | Inhibition (HepG2) [%] |
| --- | --- | --- | --- |
| CN1CCCCC1CCc1cc(C(=O)Nc2ccc(-c3ccc(O)cc3)cc2)ccc1O (stereo not given) | 91 | 11 | 6 |
| Oc1c(C(Nc2nc3ccccc3s2)c2ccc(OC(F)F)cc2)ccc2cccnc12 (stereo not given) | 92 | 85 | 62 |
| COc1cc(Cc2cnc(N)nc2N)cc(OCCCCC2SC(=O)NC2=O)c1OC (stereo not given) | 94 | 0 | 0 |
| COc1ccc(C(=O)CCC(=O)N(Cc2ccc(-c3ccc(CNCCc4ccc(S(C)(=O)=O)cc4)cn3)cc2)C(C)CN(C)C)cc1F.O=C(O)C(F)(F)F (stereo not given) | 98 | 85 | 13 |
| O=C(/C=C/c1ccc(Cl)c(Cl)c1)NCCCCN1CCC(c2c[nH]c3ccccc23)CC1 | 91 | 11 | 57 |
| Cc1nc(C)c(CC(=O)Nc2cccc(-c3cccc(-c4nc5cc(C(F)(F)F)ccc5[nH]4)c3)c2)s1 | 95 | 30 | 49 |
| COc1cccc(-c2ccc3c(-c4cccc(S(C)(=O)=O)c4)cnc(N)c3c2)c1 | 96 | 21 | 45 |
| COc1ccc(-c2ccc(S(=O)(=O)Nc3cc4c(cc3OC(C)C)CCNCC4)cc2)cc1.Cl | 86 | 0 | 16 |
| Clc1ccc(OCc2ccccc2)c(-c2nc(-c3nc4ccc(Cl)cc4[nH]3)cs2)c1 | 99 | 60 | 0 |
| Cl.Oc1ccc2c(CNCCc3ccccc3)c(O)ccc2c1CNCCc1ccccc1 | 99 | 100 | 24 |
